# CHX counter – counter-screen for Shiga toxin inhibitors: cycloheximide protein synthesis inhibition | cell reporter, cycloheximide protein synthesis inhibition counterscreen | max response, % | 12% of 300,000 active | AID 2314; in the data active means max response mostly above about 13%, no sharp cut-off; inactive means mostly below about 14%; further: read at 38.3 µM for the half of the compounds with a filed dose; 0% is about no effect
# Shiga inhibitor – blocks Shiga toxin action in Vero cells. Vero cells, Shiga toxin protein synthesis inhibition reporter. inhibition, % at 38.7 µM. 9.2% of 290,000 active. AID 2315; in the data active means inhibition mostly above about 28%, no sharp cut-off; inactive means mostly below about 43%; further: 0% is about no effect
# Pf growth 48h – P. falciparum growth inhibition at 48 hours (one generation); P. falciparum luciferase growth in erythrocytes, 48 h; Potency, µM (series often up to 28.7 µM), for the others: at the top dose activity change, negative = inhibition, actives largely listed as inhibitors; 5.9% of 310,000 active; AID 504832; active means well fitted inhibition curve with a large enough effect; inconclusive means small, poorly fitted or top-dose-only effect, or another doubt; inactive means no such curve, though single readings can be large or run the other way; further: potency means the concentration at half of the fitted maximal effect; on the % scale 0 is the no-effect control and ±100 the full control effect
#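 Luciferase-expressing P. falciparum in infected erythrocytes (2% hematocrit, 0.1% parasitemia final) in RPMI 1640/0.5% Albumax were exposed to compound for 48 hours at 37 C, 5% CO2; growth read as luminescence.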
# Pf growth 96h – P. falciparum growth inhibition at 96 hour, primary screen for plastid delayed-death inhibitors | P. falciparum luciferase reporter growth, 96 h | Potency, µM (series often up to 28.7 µM), for inactives: at the highest dose activity change, negative = inhibition, usual class: inhibitors | 6.9% of 320,000 active; active means well fitted inhibition curve with a large enough effect; inconclusive means small, poorly fitted or top-dose-only effect, or another doubt; inactive means no such curve, though single readings can be large or run the other way; further: potency means the concentration at half of the fitted maximal effect; on the % scale 0 is the no-effect control and ±100 the full control effect
#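 Cell-based qHTS: luciferase-tagged P. falciparum in erythrocytes (2% hematocrit, 0.05% parasitemia final) incubated with compounds for 96 hours, 37 C, 5% CO2; luciferase detection reagent then added and luminescence measured.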
# SARS PLP yeast – SARS-CoV PLP inhibition in yeast. S. cerevisiae expressing SARS-CoV PLpro, growth rescue. 0.19% of 330,000 active. Potency, µM (highest dose often 32.9 µM), for inactives: at the highest dose activity, positive = growth rescue, actives largely listed as activators; further: potency means the concentration at half of the fitted maximal effect; 0% is about no effect; nearly all actives have a fitted effect of over 55% in size
# NS1 function inh – influenza NS1 inhibition | Potency, µM (titrated, usually from 46.1 µM), inactives show at the highest dose activity, positive = more growth | 0.4% of 270,000 active; further: potency means the concentration at half of the fitted maximal effect; actives are rising curves; nearly all actives have a fitted effect of over 50% in size
#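 Read-out: OD600 growth recovery of NS1-expressing budding yeast. Cells grown overnight at 30C in -URA glucose medium, washed, resuspended and diluted 1:100 in 2% galactose assay medium, pH 6.0. Same strain lacking NS1 served as positive control.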
# * marks the source's active call; other numbers are inactive results; ? = inconclusive; / = no result shown; [ ] = remark or other dose. Compounds with a hit are over-represented: about 21% of the library has one in this group of screens. Unless noted, the call rests on the fitted dose curve.
SMILES,CHX counter,Shiga inhibitor,Pf growth 48h,Pf growth 96h,SARS PLP yeast,NS1 function inh
Cc1ccc(CSCCC(=O)NCCC2=CCCCC2)cc1,23*,21,39%,14%,-30%,-14%
Clc1ccccc1-c1nc(/C=N/N2CCOCC2)c2ccccn12,7,27,-4%,35%,3%,/
CN(C)c1ccc(C(=O)N(Cc2ccccc2)Cc2ccccc2)cc1,-4,-7,-4%,15µM*,-9%,-1%
COc1ccc(NC(=S)N(CCc2c(C)[nH]c3ccccc23)Cc2cccnc2)cc1,-2,-7,?,?,-2%,-4%
COc1cccc(NC(=O)CCC2CCN(C(=O)c3ccc(C(C)=O)s3)CC2)c1,2,-4,-9%,?,23%,-1%
CCOCc1nnc(NC(=O)c2cc(OC)cc(OC)c2)s1,-2,-5,7%,0%,-2%,-1%
O=Nc1c(-c2c(O)[nH]c3cc(Br)ccc23)[nH]c2ccccc12,30*,30*,4.1µM*,4.7µM*,-29%,-21%
O=[N+]([O-])c1ccc2nc(-c3ccc(OC(F)F)cc3)cn2c1,45*,73*,143%,88%,0%,/
O=C(NCC1COc2ccccc2O1)c1ccc(Cl)cc1 (centres undefined),16*,39,161%,-13%,-8%,-172%
Fc1ccc(-c2nc3ccccc3[nH]2)cc1,35*,115*,48%,35%,-2%,-37%
CCSC1=C(C#N)C(c2cccc(O)c2)CC(=O)N1 (centres undefined),0,-8,/,-28%,-4%,4%
COc1ccc(Cl)cc1NC(=O)c1cccc(-n2cnnn2)c1,/,/,10%,17%,0%,/
COc1ccc(-c2ccoc2)cc1C1C2C=CCC(C)C2C(=O)N1Cc1ccccc1 (centres undefined),6,-2,/,/,/,/
CCOC(=O)c1sc(=NC(=O)/C=C/c2ccccc2)n(C)c1C,38*,68*,65%,92%,3%,/
CCc1c(C)nc(SCC(=O)c2ccc(C)c(C)c2)[nH]c1=O,19*,44,-3%,-2%,-3%,-12%
CC(C)(C)C(=O)N1CCn2c1nc1ccccc12,9,23,7%,2.6µM*,0%,-1%
CCC1Oc2ccccc2N(CC(=O)NC2CC2)C1=O (centres undefined),-6,-14,9%,21%,1%,14%
COc1ccc(NC(=O)c2ccc(NC3=NC4CS(=O)(=O)CC4S3)cc2)cc1 (centres undefined),-2,-4,10%,10µM*,4%,-3%
CC(C)CCN1CCN(Cc2cccn2-c2cccnc2)CC1CCO (centres undefined),-1,-18,-9%,?,1%,0%
Cc1cccc(OCCc2nnc(N)s2)c1C,-2,14,-7%,/,1%,-11%
CC1(C(=O)O)CCC(C(=O)Nc2ccc(F)cc2)C1(C)C (centres undefined),-1,-2,-3%,-9%,4%,9%
Cn1cccc1C(=O)C(=O)Nc1cccc(Cl)c1Cl,12,10,138%,292%,-2%,-11%
O=C(COc1ccccc1)N/N=C/c1cc2c(cc1[N+](=O)[O-])OCO2,23*,86,/,?,-19%,2%
CCN1CCN(c2ccc(NC(=O)c3ccc(OC)c(S(=O)(=O)N4CCCC4)c3)cc2)CC1,/,/,4%,?,-4%,/
CCCCCCn1c(SCC(=O)c2c(N)n(C)c(=O)n(C)c2=O)nc2ccccc21,-3,-6,/,0.93µM*,-3%,4%
SMILES,CHX counter,Shiga inhibitor,Pf growth 48h,Pf growth 96h,SARS PLP yeast,NS1 function inh
COc1ccc(/C=C2\CCn3c2nc2ccccc2c3=O)cc1OC,28*,21,209%,131%,4%,6%
O=C(CC1C(=O)NCCN1CC1CCCCC1)NCCCN1CCOCC1 (centres undefined),0,-6,?,?,15%,-13%
COc1ccc2nnc(-c3ccc(C(F)(F)F)cc3)n2n1,-2,-5,-17%,?,0%,3%
COc1cc(SC)ccc1C(=O)Nc1ccc(Cl)cn1,33*,77*,-2%,?,-1%,-4%
COc1ccc(N(C(=O)c2ccco2)C(C(=O)NC2CCCC2)c2ccc(N(C)C)cc2)cc1 (centres undefined),1,-16,/,/,-2%,-8%
CC1(C)CC(NC(=O)c2coc(=O)c(Br)c2)CC(C)(C)N1,-2,2,-9%,?,1%,2%
COC(=O)Cc1csc(Nc2ccc(Cl)cc2)n1,22*,36,67%,40%,-83%,-46%
Cn1c(=O)c2sccc2n2c(CCCC(=O)NCc3ccc(F)cc3)nnc12,-2,-4,5%,?,0%,1%
Cc1c(C(c2ccc(C(=O)O)cc2)c2c(C)n(C)n(-c3ccccc3)c2=O)c(=O)n(-c2ccccc2)n1C,-4,-4,/,15%,1%,6%
O=C(C1=NNCC1c1ccc(Cl)cc1)C1CO1 (centres undefined),1,-15,-14%,0%,-2%,3%
Cc1ccccc1/C=N\NC(=O)c1ccccc1-n1cccc1,10,29,28%,?,-1%,/
Cc1cc[n+](CC(=O)Nc2ccccc2)cc1,3,/,?,?,2%,24%
CCOC(=O)CC[C@H](NC(=O)Cn1cnc2c(NCc3ccccc3)ncnc21)C(=O)OCC,/,/,/,/,-1%,/
COc1ccc2c(Cn3cnc4cc([N+](=O)[O-])ccc4c3=O)cc(=O)oc2c1,-2,13,0%,6%,0%,6%
CCCCC#Cc1ccc2c(c1)COc1c3ccccc3nn1-2,37*,56*,71%,139%,3%,1%
CC1=NN(C(=O)c2cccnc2)C(O)(C(F)(F)F)C1 (centres undefined),-1,-11,-4%,-37%,-2%,/
CCOC(=O)c1cc(-c2ccccc2)sc1N,37*,59*,52%,-7%,14%,-98%
c1ccc(CCNc2ncnc3ccccc23)cc1,49*,57,278%,-5%,-2%,-9%
O=S(=O)(NCc1nc2ccccc2[nH]1)c1ccccc1,19,31*,32%,52%,-8%,8%
CCCN(CC1CC1)C(=O)COC(=O)c1ccc2c(c1)C(=O)N(c1ccc(OCC)cc1)C2=O,9,-7,41%,4%,0%,/
C=CCn1c(C)cc(C(=O)CSc2nc3ccccc3[nH]2)c1C,34*,69*,-79%,24%,-12%,0%
COC(=O)C1(C)Cc2cc(OC(C)=O)c(OC(C)=O)cc2N1 (centres undefined),8,-5,?,-62%,1%,2%

# Source: PubChem (National Center for Advancing Translational Sciences (NCATS))
